Measured values reported in publication PMC7862700, “An all-to-all approach to the identification of sequence-specific readers for epigenetic DNA modifications on cytosine”.

What was measured:
Experiment in all cases: DAPPL (digital affinity profiling via proximity ligation, sequencing); 10 mM Tris-HCl pH 7.5, 50 mM NaCl, 1 mM DTT, 4% glycerol, room temperature, 30 min; GST-TFs on glutathione beads, 16-mer random dsDNA library, 0.1% formaldehyde crosslink after washing; high values mean tight binding
[1] = molecular target: T1, FLI1 (Homo sapiens, UniProt Q01543 1-452); settings: protein: recombinant; tags: N-terminal GST; dsDNA, one strand shown
T1 sequence: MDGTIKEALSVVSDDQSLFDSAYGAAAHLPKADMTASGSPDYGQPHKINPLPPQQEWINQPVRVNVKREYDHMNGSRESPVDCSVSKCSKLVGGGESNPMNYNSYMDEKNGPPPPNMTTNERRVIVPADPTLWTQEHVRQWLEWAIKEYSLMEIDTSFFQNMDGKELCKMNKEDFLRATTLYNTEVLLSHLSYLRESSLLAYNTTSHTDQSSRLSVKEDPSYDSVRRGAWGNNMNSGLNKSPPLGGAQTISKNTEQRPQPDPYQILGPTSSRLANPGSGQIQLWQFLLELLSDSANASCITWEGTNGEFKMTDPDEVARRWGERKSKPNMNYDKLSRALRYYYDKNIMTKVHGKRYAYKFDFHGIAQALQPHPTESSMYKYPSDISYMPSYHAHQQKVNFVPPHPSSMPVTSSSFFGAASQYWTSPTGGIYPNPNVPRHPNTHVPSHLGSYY
In short: (§1)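 A tag-only sample was pooled with DNA-barcoded human transcription factors that had been expressed in yeast as GST fusions and captured on glutathione beads. The pools were incubated for 30 min at room temperature with 200 nmole of a random double-stranded 16-mer DNA library in Tris/NaCl/DTT/glycerol buffer, then washed, crosslinked with 0.1% formaldehyde, proximity-ligated (BsaI/T4 ligase, 1 h, 37 °C), PCR-amplified and sequenced on an Illumina NextSeq500. Binding signal is each hexamer's read frequency for a factor divided by its frequency for the tag-only sample.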

[2] = molecular target: T2, ELK1 (Homo sapiens, UniProt P19419 1-428); settings: protein: recombinant; tags: N-terminal GST; dsDNA, one strand shown
T2 sequence: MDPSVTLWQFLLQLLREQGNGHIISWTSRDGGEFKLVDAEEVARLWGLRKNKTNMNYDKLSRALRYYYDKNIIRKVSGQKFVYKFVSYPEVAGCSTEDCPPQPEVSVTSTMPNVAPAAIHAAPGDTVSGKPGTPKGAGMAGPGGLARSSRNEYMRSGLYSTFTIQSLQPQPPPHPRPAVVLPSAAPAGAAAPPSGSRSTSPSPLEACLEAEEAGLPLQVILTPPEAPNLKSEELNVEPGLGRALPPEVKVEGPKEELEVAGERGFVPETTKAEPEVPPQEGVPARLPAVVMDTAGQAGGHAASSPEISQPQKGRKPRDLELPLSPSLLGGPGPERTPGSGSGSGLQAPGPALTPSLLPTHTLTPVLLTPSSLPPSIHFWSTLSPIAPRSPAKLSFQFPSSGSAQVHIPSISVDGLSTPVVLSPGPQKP
In short: as §1

[3] = molecular target: T3, GABPA (Homo sapiens, UniProt Q06546 1-454); settings: protein: recombinant; tags: N-terminal GST; dsDNA, one strand shown
T3 sequence: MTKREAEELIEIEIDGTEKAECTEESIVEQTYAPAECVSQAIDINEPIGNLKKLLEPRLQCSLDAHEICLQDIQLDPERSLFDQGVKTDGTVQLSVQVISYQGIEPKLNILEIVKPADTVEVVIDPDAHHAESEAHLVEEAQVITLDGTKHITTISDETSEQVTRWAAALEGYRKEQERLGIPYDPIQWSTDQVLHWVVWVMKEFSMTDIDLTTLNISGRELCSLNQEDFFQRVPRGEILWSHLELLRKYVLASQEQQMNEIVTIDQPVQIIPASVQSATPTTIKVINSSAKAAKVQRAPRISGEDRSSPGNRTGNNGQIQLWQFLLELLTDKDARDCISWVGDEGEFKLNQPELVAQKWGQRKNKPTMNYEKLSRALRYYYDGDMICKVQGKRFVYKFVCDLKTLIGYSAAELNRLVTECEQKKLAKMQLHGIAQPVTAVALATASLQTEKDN
In short: as §1

[4] = molecular target: T4, ERG (Homo sapiens, UniProt P11308 1-479); settings: protein: recombinant; tags: N-terminal GST; dsDNA, one strand shown
T4 sequence: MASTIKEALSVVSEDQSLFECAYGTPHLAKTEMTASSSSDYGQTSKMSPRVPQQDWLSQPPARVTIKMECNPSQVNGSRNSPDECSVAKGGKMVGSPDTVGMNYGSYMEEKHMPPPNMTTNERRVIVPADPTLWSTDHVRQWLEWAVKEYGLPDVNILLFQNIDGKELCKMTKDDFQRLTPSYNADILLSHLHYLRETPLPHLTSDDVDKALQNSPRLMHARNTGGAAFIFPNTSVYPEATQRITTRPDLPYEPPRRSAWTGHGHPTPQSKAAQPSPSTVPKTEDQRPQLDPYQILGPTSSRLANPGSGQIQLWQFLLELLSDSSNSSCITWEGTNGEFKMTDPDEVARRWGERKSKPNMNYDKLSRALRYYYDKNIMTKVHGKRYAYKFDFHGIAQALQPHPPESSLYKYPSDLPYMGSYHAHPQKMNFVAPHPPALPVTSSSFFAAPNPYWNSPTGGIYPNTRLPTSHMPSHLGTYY
In short: as §1

[5] = molecular target: ELF1 (Homo sapiens, UniProt P32519 1-619); settings: protein: recombinant; tags: N-terminal GST; dsDNA, one strand shown
In short: as §1

[6] = molecular target: T5, EHF (Homo sapiens, UniProt Q9NZC4 1-300); settings: protein: recombinant; tags: N-terminal GST; dsDNA, one strand shown
T5 sequence: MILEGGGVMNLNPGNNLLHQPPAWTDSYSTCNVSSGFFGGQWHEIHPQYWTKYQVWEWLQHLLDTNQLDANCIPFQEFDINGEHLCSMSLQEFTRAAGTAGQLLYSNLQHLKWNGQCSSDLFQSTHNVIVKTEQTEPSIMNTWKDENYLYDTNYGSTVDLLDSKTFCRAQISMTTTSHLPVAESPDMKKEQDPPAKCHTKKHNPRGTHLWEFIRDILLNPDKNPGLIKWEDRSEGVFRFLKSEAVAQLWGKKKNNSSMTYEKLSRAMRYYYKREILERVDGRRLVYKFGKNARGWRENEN
In short: as §1

[7] = molecular target: SPI1 (Homo sapiens, UniProt P17947 1-270); settings: protein: recombinant; tags: N-terminal GST; dsDNA, one strand shown
In short: as §1

[8] = molecular target: SPIB (Homo sapiens, UniProt Q01892 1-262); settings: protein: recombinant; tags: N-terminal GST; dsDNA, one strand shown
In short: as §1

[9] = molecular target: T6, ELK3 (Homo sapiens, UniProt P41970 1-407); settings: protein: recombinant; tags: N-terminal GST; dsDNA, one strand shown
T6 sequence: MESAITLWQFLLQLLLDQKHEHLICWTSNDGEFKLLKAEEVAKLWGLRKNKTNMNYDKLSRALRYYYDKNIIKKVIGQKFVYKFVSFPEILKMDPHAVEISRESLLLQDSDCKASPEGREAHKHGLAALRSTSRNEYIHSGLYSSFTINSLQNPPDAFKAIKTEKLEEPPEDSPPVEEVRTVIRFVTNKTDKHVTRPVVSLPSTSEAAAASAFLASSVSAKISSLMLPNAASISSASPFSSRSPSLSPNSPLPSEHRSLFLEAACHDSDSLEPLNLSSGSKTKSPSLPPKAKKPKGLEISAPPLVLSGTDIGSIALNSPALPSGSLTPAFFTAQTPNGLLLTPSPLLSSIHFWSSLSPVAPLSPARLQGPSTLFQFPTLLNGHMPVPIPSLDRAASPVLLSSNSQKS
In short: as §1

[10] = molecular target: T7, FEV (Homo sapiens, UniProt Q99581 1-238); settings: protein: recombinant; tags: N-terminal GST; dsDNA, one strand shown
T7 sequence: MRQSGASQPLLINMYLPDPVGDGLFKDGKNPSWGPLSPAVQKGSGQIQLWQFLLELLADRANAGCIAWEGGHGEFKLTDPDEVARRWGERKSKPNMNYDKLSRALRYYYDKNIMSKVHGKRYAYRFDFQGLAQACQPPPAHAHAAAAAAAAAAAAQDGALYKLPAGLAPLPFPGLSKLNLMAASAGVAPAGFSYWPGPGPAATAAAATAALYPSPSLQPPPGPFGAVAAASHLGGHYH
In short: as §1

[11] = molecular target: ETV5 (Homo sapiens, UniProt P41161 1-510); settings: protein: recombinant; tags: N-terminal GST; dsDNA, one strand shown
In short: as §1

[12] = molecular target: HSF1 (Homo sapiens, UniProt Q00613 1-529); settings: protein: recombinant; tags: N-terminal GST; chain copies: 3; dsDNA, one strand shown
In short: as §1

[13] = molecular target: T8, SPIC (Homo sapiens, UniProt Q8N5J4 1-248); settings: protein: recombinant; tags: N-terminal GST; dsDNA, one strand shown
T8 sequence: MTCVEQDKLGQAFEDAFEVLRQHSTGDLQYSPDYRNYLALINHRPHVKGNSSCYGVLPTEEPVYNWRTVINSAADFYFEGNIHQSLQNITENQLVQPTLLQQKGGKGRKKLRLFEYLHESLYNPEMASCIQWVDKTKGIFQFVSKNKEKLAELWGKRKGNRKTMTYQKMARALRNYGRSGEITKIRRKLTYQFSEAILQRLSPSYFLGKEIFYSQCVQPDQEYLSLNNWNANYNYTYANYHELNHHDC
In short: as §1

[14] = molecular target: ELF4 (Homo sapiens, UniProt Q99607 1-663); settings: protein: recombinant; tags: N-terminal GST; dsDNA, one strand shown
In short: as §1

[15] = molecular target: T9, ELK4 (Homo sapiens, UniProt P28324-2 1-405); settings: protein: recombinant; tags: N-terminal GST; dsDNA, one strand shown
T9 sequence: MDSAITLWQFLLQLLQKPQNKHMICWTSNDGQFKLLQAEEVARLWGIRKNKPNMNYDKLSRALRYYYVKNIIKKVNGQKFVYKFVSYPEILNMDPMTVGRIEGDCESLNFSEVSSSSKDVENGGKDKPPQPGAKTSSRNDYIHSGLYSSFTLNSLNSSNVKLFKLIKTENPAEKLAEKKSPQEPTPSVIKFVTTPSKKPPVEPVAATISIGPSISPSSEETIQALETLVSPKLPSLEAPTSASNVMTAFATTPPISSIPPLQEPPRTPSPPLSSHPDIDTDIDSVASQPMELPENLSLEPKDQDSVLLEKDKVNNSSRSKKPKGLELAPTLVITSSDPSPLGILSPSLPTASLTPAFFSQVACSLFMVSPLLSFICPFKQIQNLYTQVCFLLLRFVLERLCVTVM
In short: as §1

[16] = molecular target: T10, ETV2 (Homo sapiens, UniProt O00321 1-342); settings: protein: recombinant; tags: N-terminal GST; dsDNA, one strand shown
T10 sequence: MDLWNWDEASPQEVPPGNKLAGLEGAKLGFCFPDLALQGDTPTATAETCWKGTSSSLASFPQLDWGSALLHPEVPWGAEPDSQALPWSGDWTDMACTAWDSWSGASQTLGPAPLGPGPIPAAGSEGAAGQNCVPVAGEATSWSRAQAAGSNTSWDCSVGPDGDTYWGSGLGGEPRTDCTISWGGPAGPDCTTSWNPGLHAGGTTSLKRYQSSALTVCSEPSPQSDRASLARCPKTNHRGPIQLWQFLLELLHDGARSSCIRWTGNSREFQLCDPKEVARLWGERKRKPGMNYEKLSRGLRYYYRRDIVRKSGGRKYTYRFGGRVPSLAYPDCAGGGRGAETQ
In short: as §1

[17] = molecular target: T11, ELF3 (Homo sapiens, UniProt P78545 1-371); settings: protein: recombinant; tags: N-terminal GST; dsDNA, one strand shown
T11 sequence: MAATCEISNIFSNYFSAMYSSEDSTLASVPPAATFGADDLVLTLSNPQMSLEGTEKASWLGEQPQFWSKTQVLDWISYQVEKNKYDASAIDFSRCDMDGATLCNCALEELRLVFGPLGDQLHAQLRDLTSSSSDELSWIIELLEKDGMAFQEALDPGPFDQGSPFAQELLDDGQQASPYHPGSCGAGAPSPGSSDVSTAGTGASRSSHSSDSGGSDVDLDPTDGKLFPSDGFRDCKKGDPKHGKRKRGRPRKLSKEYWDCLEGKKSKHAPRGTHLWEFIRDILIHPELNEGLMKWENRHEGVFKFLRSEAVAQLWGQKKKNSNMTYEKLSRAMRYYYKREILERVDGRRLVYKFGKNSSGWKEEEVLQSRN
In short: as §1

[18] = molecular target: CRX (Homo sapiens, UniProt O43186 1-299); settings: protein: recombinant; tags: N-terminal GST; dsDNA, one strand shown
In short: as §1

[19] = molecular target: ETV1 (Homo sapiens, UniProt P50549 1-477); settings: protein: recombinant; tags: N-terminal GST; dsDNA, one strand shown
In short: as §1

Chain of HSF1 (Q00613 whole entry): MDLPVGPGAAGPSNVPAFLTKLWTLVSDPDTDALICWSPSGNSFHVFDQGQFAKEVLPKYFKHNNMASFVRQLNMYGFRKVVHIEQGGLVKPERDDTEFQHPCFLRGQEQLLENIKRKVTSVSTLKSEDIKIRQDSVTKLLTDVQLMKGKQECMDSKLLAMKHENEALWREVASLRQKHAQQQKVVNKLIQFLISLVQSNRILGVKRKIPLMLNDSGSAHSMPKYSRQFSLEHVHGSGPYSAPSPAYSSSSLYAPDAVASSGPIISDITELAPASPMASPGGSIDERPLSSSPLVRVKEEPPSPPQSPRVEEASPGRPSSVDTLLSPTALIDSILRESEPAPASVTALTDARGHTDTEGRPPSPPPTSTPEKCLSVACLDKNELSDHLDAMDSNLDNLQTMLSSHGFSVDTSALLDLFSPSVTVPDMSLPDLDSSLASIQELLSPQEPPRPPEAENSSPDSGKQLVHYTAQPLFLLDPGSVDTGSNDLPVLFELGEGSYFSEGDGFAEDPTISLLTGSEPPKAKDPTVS
Chain of ELF1 (P32519 whole entry): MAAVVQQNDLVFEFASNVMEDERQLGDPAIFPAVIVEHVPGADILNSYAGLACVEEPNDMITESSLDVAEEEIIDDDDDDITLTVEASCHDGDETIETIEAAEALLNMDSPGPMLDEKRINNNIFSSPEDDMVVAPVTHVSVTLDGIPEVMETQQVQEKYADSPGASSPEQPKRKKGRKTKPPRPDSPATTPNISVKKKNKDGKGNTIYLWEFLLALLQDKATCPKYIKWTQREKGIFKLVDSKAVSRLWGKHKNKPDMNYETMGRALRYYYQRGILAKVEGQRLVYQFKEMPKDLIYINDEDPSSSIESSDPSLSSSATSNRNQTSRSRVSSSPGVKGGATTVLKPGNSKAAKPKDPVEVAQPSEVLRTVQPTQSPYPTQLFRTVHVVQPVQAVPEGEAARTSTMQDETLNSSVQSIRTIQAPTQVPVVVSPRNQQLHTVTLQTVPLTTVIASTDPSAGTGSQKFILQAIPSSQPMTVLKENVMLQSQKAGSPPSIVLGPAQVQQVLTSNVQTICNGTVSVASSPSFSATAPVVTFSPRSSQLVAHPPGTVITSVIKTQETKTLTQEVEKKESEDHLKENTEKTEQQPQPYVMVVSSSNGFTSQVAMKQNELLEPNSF
Chain of ETV1 (P50549 whole entry): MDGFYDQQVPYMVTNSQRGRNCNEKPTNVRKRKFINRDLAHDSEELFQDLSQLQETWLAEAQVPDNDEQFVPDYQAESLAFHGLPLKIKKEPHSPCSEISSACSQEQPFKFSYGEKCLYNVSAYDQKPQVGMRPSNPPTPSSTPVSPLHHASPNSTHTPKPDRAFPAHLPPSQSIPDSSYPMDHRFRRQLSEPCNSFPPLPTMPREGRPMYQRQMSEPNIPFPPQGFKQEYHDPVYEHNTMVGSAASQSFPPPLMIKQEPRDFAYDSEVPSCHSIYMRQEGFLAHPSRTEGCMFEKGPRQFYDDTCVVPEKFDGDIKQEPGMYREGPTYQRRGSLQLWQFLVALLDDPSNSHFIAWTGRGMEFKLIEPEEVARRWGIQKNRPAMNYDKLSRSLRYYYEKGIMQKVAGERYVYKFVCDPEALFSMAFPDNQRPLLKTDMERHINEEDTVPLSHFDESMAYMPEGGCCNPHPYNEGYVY
Chain of CRX (O43186 whole entry): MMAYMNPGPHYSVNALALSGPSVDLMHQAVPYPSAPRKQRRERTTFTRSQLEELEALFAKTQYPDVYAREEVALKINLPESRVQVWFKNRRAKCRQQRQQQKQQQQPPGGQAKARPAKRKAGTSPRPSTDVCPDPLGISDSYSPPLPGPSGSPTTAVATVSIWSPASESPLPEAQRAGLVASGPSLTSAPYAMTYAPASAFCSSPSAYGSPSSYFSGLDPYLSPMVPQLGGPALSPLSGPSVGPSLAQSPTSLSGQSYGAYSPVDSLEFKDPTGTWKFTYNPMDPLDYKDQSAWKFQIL
Chain of ETV5 (P41161 whole entry): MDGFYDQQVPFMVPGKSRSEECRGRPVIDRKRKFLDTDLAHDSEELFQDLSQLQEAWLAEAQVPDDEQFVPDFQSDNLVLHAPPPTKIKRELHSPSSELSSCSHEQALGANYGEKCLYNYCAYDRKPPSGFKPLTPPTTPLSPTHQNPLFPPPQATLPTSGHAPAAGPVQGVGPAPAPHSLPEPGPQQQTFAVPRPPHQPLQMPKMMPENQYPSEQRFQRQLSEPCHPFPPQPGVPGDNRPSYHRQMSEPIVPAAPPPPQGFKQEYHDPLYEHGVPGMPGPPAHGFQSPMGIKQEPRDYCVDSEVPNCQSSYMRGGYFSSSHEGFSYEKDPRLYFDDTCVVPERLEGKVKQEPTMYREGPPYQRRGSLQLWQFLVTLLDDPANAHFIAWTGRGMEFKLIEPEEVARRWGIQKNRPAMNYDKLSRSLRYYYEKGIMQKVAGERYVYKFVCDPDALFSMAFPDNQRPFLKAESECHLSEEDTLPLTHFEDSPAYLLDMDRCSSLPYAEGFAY
Chain of ELF4 (Q99607 whole entry): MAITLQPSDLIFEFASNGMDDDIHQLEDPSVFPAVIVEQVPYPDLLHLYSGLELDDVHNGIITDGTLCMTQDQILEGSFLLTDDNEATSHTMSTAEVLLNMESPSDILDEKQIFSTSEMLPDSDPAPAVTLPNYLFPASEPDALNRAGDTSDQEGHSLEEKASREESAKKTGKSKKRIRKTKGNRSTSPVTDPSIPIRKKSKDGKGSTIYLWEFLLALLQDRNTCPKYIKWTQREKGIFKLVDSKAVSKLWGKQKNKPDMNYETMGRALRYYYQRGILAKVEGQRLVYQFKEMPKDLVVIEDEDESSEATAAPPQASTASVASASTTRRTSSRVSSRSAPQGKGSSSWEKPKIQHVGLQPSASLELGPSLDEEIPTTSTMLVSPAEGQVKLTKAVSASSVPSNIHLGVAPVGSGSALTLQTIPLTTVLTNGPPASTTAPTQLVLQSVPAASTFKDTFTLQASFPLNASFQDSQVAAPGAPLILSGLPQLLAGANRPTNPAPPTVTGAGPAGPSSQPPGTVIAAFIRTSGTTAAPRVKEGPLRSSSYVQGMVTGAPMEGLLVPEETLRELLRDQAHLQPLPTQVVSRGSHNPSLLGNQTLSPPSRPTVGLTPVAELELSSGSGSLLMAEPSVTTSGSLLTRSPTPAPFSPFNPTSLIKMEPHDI
Chain of SPIB (Q01892 whole entry): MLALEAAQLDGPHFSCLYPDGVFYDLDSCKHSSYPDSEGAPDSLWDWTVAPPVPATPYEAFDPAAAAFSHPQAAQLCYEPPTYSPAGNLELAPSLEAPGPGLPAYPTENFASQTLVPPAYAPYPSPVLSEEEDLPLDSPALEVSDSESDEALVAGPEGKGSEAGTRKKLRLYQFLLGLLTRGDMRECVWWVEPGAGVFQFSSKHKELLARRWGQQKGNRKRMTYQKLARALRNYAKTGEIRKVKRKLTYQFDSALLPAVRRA

For AACTAT, the binding signal [1] was 1.37 fold enrichment (6-mer frequency, TF over GST control), the binding signal [2] was 1.36 fold enrichment (6-mer frequency, TF over GST control) and the binding signal [3] was 1.38 fold enrichment (6-mer frequency, TF over GST control). For the same sequence, the binding signal [4] was 1.36 fold enrichment (6-mer frequency, TF over GST control), the binding signal [5] was 1.29 fold enrichment (6-mer frequency, TF over GST control) and the binding signal [6] was 1.36 fold enrichment (6-mer frequency, TF over GST control). For the same sequence, the binding signal [7] was 1.33 fold enrichment (6-mer frequency, TF over GST control), the binding signal [8] was 1.29 fold enrichment (6-mer frequency, TF over GST control) and the binding signal [9] was 1.36 fold enrichment (6-mer frequency, TF over GST control). The binding signal [10] was 1.31 fold enrichment (6-mer frequency, TF over GST control), the binding signal [11] was 1.37 fold enrichment (6-mer frequency, TF over GST control) and the binding signal [12] was 1.33 fold enrichment (6-mer frequency, TF over GST control). The binding signal [13] was 1.43 fold enrichment (6-mer frequency, TF over GST control), the binding signal [14] was 1.36 fold enrichment (6-mer frequency, TF over GST control) and the binding signal [15] was 1.45 fold enrichment (6-mer frequency, TF over GST control). The binding signal [16] was 1.49 fold enrichment (6-mer frequency, TF over GST control), the binding signal [17] was 1.26 fold enrichment (6-mer frequency, TF over GST control) and the binding signal [18] was 1.26 fold enrichment (6-mer frequency, TF over GST control). The binding signal [19] was 1.43 fold enrichment (6-mer frequency, TF over GST control).
